# Source: PubChem BioAssay AID933 (National Center for Advancing Translational Sciences (NCATS), 2007)
# Records with an inconclusive call do not appear. Entries that show only a call come without a potency. Values without a mark were called inactive. Active and inactive are the calls of the source. Calls come from the whole dose curve; as a rule, active = well fitted activation curve with a large enough effect in the signal ratio, with a control signal flat; inconclusive = small, poorly fitted or top-dose-only effect, or a change in a side signal; inactive = flat fitted curve, though single readings scatter; the % refers to the signal ratio.
# Molecular target: Thyrotropin receptor (Homo sapiens) (UniProt P16473)
# Sequence (P16473 whole entry, looked up): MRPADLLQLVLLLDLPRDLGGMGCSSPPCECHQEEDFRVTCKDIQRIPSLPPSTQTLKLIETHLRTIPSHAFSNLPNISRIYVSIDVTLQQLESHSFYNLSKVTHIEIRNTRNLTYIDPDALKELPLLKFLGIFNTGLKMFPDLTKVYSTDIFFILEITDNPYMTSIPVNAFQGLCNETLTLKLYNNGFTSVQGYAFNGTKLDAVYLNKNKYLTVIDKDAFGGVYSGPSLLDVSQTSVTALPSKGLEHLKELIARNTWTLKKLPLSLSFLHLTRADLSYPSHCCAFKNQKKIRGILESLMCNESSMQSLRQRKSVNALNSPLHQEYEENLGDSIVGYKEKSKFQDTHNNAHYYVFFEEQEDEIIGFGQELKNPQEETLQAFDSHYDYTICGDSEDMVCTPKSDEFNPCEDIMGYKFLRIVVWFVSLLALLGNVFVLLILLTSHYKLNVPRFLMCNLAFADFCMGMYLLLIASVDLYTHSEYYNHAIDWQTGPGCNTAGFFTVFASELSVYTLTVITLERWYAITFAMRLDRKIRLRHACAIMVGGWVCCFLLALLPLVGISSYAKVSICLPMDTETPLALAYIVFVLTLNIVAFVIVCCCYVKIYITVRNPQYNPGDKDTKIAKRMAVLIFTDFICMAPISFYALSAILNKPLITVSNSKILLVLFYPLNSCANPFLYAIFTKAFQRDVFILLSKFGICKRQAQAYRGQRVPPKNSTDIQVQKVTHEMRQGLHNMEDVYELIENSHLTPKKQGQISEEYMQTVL
# Assay: Secondary Concentration-Response Assay for Agonists of the Thyroid Stimulating Hormone Receptor: HTRF Activity Detection
# Conditions: HEK293-TSHR cells, cAMP HTRF ratio, 30 min; series mostly up to 91.7 µM
# How it was run: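 cAMP accumulation was detected by antibody-based HTRF, excitation 330 nm, emissions 615 and 660 nm. Compounds acted for 30 min at room temperature on stably TSHR-transfected HEK 293 cells, with phosphodiesterase inhibitor RO 20-1724 (100 uM) in the medium.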
# Potency is the fitted concentration of half-maximal effect.
Compound,activation,Potency
Cc1ccc(S(=O)(=O)N2CCC(C(=O)NCCCN3CCCCCC3)CC2)cc1,0.566% [at 0.00035 µM],–
COc1ccc(CN(Cc2ccccc2)C(=O)c2ccccc2O)cc1,–,inactive
CCOC(=O)c1ccc(NC(=O)c2ccc(CN3CCOCC3)cc2)cc1,0.768% [at 0.00035 µM],–
COc1ccc(C(=O)N(Cc2ccccc2)Cc2ccc(OC)c(COc3ccc(NC(C)=O)cc3)c2)c(O)c1,–,inactive
COc1ccc(C=O)cc1COc1ccc(NC(C)=O)cc1,–,inactive
COC(=O)COc1ccc(Cl)cc1C1Nc2ccccc2C(=O)N1c1ccc(OC)cc1 (centres undefined),–,inactive
COc1ccc(C2Nc3ccccc3C(=O)N2Cc2ccccc2)cc1COc1ccc(F)cc1 (centres undefined),–,inactive
COc1ccc(C2Nc3ccccc3C(=O)N2Cc2ccccc2)cc1COc1ccc([N+](=O)[O-])c(C)c1 (centres undefined),–,inactive
COC(=O)C1=C(C)NC(C)=C(C(=O)OC)C1c1ccc(OC(=O)c2ccco2)cc1,0.436% [at 0.00035 µM],–
CCS(=O)(=O)N1CCN(C(C)CCc2ccccc2)CC1 (centres undefined),0.972% [at 0.00035 µM],–
O=C1c2ccccc2NC(c2ccc(Cl)cc2Cl)N1Cc1ccccc1 (centres undefined),–,inactive
COc1ccc(CN2C(=O)c3ccccc3NC2c2ccc(OC)c(COc3ccc(NC(C)=O)cc3)c2)cc1 (centres undefined),–,3.16 µM (active)
O=C1c2ccccc2NC(c2ccc(F)cc2)N1Cc1ccco1 (centres undefined),–,inactive
COc1ccc(C2Nc3ccccc3C(=O)N2c2ccc(Cl)cc2)cc1COc1ccc(NC(C)=O)cc1 (centres undefined),–,inactive
